From PubChem BioAssay AID743314 (Broad Institute, 2014)
Results with a measured potency or affinity are listed apart. Inconclusive results are not listed.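 Rule for the calls: active = fitted half-maximal concentration no higher than twice the top tested dose, in every repeat run; inconclusive = repeat runs disagree, poor fit, or flat partial inhibition; inactive = the rest.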

molecular target: Endoplasmic reticulum aminopeptidase 1 (Homo sapiens) (UniProt Q9NZ08); assay: ERAP1 aminopeptidase inhibitors, dose response, biochemical, cherry-pick, set 2, plate reader (AID 743314); conditions: Recombinant ERAP1, Leu-AMC fluorescence, 60 min; series mostly up to 11 µM; activity change, negative = inhibition: at the top concentration;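 note: 0% = neutral control wells and -100% = L-leucinethiol positive control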
Sequence (Q9NZ08 whole entry, looked up): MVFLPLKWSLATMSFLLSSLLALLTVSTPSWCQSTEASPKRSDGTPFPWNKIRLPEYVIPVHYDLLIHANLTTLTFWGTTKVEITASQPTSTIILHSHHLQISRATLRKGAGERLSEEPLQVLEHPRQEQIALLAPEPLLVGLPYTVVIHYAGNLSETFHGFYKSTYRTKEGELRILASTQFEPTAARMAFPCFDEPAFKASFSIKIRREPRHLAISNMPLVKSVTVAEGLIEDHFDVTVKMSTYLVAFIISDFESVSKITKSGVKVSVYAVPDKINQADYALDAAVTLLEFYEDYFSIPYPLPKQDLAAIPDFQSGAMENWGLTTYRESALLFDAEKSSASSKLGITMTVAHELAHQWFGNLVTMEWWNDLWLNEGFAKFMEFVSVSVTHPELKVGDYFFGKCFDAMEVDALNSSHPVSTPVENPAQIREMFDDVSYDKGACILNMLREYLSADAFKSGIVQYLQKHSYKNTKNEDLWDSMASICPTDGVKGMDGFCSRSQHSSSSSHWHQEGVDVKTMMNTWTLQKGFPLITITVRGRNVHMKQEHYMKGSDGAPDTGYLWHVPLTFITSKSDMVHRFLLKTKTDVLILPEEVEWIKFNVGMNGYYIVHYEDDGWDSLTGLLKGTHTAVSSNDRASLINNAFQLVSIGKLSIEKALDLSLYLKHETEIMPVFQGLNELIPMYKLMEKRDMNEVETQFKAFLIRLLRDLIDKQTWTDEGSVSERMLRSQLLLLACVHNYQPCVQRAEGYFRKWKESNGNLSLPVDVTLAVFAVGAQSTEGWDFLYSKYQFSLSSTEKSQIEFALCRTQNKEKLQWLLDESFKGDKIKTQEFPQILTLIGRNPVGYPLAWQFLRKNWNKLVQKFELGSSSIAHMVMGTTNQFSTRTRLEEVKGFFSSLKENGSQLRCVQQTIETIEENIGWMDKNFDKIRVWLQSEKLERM

Activity change, negative = inhibition, inactive:
C[C@@H]1CN([C@H](C)CO)C(=O)c2cccc(NC(=O)Nc3ccccc3)c2O[C@@H]1CN(C)Cc1ccc(C(=O)O)cc1 54.7%, COc1ccc2c3c([nH]c2c1)[C@H](CO)NCC31CN(Cc2cc(F)ccc2F)C1 19.8%, COc1ccc2c3c([nH]c2c1)[C@H](CO)N(S(=O)(=O)c1cn(C)cn1)CC31CCN(CC2CCCCC2)CC1 42.8%, COc1ccccc1CN1[C@H](CO)[C@@H](c2ccccc2)C12CN(C(=O)c1ccccn1)C2 18.1%, C[C@H](CO)N1C[C@H](C)[C@@H](CN(C)C)OCCCC[C@H](C)Oc2ccc(NS(=O)(=O)c3ccc(Cl)cc3)cc2C1=O 10.9%, COc1cccc(CN(C)Cc2cc(=O)oc3cc(O)c(Cl)cc23)c1 187%, Cc1nc2cc(NC(=O)C3COc4ccccc4O3)ccc2s1 (centres undefined) -0.647%, Cc1ccc(NC(=O)C2CCCN2C(=O)c2cccs2)c(C)c1 (centres undefined) -10.6%, C[C@@H]1CN([C@@H](C)CO)C(=O)c2cccc(NC(=O)Nc3ccc(C(F)(F)F)cc3)c2O[C@H]1CN(C)C 29%, CC(Nc1ccc(F)cc1)=[N+](C)CCNS(=O)(=O)c1ccc(Cl)cc1 -9.26%, CCOC(=O)C1CCN(S(=O)(=O)c2ccc3c(c2)CC(=O)N3C)CC1 -1.92%, CCn1cnc2c1c(=O)n(CC(=O)NCC(F)(F)F)c(=O)n2Cc1ccccc1 -0.513%, COCC(=O)N1CCC2(CC1)CN(Cc1ccccc1F)[C@H](CO)c1[nH]c3cc(OC)ccc3c12 21.8%, COc1cccc(-c2ccc([C@H]3[C@H]4CN(C(=O)c5cccnc5)CC(=O)N4[C@H]3CO)cc2)c1 23.7%
